tim10-1 inh – inhibits growth of tim10-1 mutant yeast; 330,000 tested, 2.2% active; AID 463190; inhibition, % at 20 µM; S. cerevisiae tim10-1 ts strain growth, BacTiter-Glo, 24 h;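 active means inhibition of at least 40%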;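 further: mutant grown at 25 °C; 0% = DMSO wells with yeast and 100% = wells holding no yeast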
TIM10 inh – growth inhibitors of TIM10 yeast strain; inhibition, % at 10 µM; AID 463195; 330,000 tested, 1.4% active; S. cerevisiae TIM10 strain growth, BacTiter-Glo luminescence, 24 h;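 active means inhibition of 40% or more at the single tested concentration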;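 further: wild-type TIM10 isogenic control strain grown at permissive 25 °C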
tim23-1 inh – inhibits growth of tim23-1 mutant yeast; S. cerevisiae tim23-1 growth, BacTiter-Glo luminescence, 24 h; inhibition, % at 20 µM; 330,000 tested, 1.3% active; AID 463212;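 active means growth inhibition of the mutant yeast at or above 50%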;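 further: temperature-sensitive mutant grown at 25 °C; plate controls were DMSO-treated mutant yeast for no effect and medium wells lacking yeast for full effect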
EBI2 block – antagonists of human EBI2 receptor; AID 651636; inhibition, % at 5 µM; 360,000 tested, 0.81% active; EBI2 beta-arrestin recruitment, luminescence, 7a,25-OHC stimulated; P32249; in the data active means inhibition above about 38%;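 further: enzyme fragment complementation signal reports receptor beta-arrestin coupling in cells; 0% = agonist plus DMSO wells and 100% = wells without agonist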
Target sequence (P32249 whole entry, looked up, the tested form may be a part): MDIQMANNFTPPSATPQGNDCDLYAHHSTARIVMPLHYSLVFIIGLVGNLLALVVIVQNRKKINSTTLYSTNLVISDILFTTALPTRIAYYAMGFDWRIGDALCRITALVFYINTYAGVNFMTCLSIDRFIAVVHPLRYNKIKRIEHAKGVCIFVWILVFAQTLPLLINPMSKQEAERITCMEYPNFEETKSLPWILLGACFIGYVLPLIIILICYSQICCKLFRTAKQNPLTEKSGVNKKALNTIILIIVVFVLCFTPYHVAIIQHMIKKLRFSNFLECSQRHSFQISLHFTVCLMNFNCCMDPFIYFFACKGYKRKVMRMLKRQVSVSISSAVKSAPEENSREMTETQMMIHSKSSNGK
SKKanGAS inh – blocks kanamycin growth of S. pyogenes SKKanGAS strain | 300,000 tested, 1.3% active | inhibition, % at 7.5 µM | AID 1662 | BacTiter-Glo, 6 h;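 active means mean replicate score, as percent of positive control median, at least 50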;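 further: strain carries kanamycin resistance gene driven by streptokinase promoter and grows in 40 µg/ml kanamycin; loss of luminescence reflects streptokinase promoter inhibition or plain growth inhibition; 0% = median of DMSO wells and 100% = positive control at its reference dose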
PfHsp90 yeast 2 – inhibits growth of yeast expressing Plasmodium falciparum Hsp90. inhibition, % at 9.4 µM. S. cerevisiae expressing PfHsp90, BacTiter-Glo ATP, 48 h; yeast lacking PDR1 and PDR3 efflux regulators. 310,000 tested, 0.32% active. AID 504621;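 active means every replicate shows inhibition above about 80%, whatever the replicate mean, limit read from the data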;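 further: 0% = DMSO neutral controls and 100% = 20 µM radicicol positive controls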
tim10-1 conf – confirmation of tim10-1 mutant yeast growth inhibitors. S. cerevisiae tim10-1 ts strain growth, BacTiter-Glo, 24 h. inhibition, % at 20 µM. 7,400 tested, 56% active. shares compounds with tim10-1 inh;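 active means inhibition of yeast growth at or above a set limit in either of two repeat tests at 20 µM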;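 further: tim10-1 mutant grown at permissive 25 °C to find synthetic lethal compounds; 0% = DMSO yeast wells and 100% = medium wells without yeast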
tim10 confirm – confirmation of TIM10 yeast growth inhibitors; shares compounds with TIM10 inh; S. cerevisiae tim10 strain growth, BacTiter-Glo luminescence, 24 h; 4,600 tested, 63% active; inhibition, % at 10 µM;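 active means inhibition of yeast growth at or above a set limit in either of two replicates at 10 µM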;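 further: this counterscreen used the strain with wild-type TIM10; 0% = yeast with DMSO and 100% = medium wells lacking yeast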
Numbers without * were called inactive; ! = a repeat was not active. An excerpt weighted towards active compounds, which were near 4.7% of everything screened.

Screening FC(F)Sc1ccc(NC(=S)NCc2ccccc2)cc1 returned tim10-1 inh 48*, TIM10 inh 56*, tim23-1 inh 44, EBI2 block 21, SKKanGAS inh -11, PfHsp90 yeast 2 -22, tim10-1 conf 41* and tim10 confirm 44*.
O=C(Nc1ccccc1Cl)c1ccccc1 was read as tim10-1 inh 10, TIM10 inh -9, tim23-1 inh 10, EBI2 block -1, SKKanGAS inh -7 and PfHsp90 yeast 2 -7.
For O=C(NCc1ccccc1)c1cc(C2COCCN2C(=O)C2CC2)on1 (centres undefined) the results were EBI2 block -2.
`O=C(O)c1cccc(N/N=C/c2cn(-c3ccccc3)nc2-c2cccs2)c1` gave tim10-1 inh 47*, TIM10 inh 61*, tim23-1 inh 10, EBI2 block -6, SKKanGAS inh 2, PfHsp90 yeast 2 -23, tim10-1 conf 59* and tim10 confirm 65*.
Screening O=C(c1cccc(C(=O)N2CCN(c3ccccc3F)CC2)c1)N1CCN(c2ccccc2F)CC1 returned tim10-1 inh 20, TIM10 inh 3, tim23-1 inh 18, EBI2 block -3, SKKanGAS inh 12 and PfHsp90 yeast 2 -1.
For CCCN1C(=O)/C(=C/c2ccc(C)s2)NC1=S the results were tim10-1 inh 47*, TIM10 inh 45*, tim23-1 inh 36, EBI2 block 9, SKKanGAS inh -30, PfHsp90 yeast 2 -2, tim10-1 conf 12 and tim10 confirm 40*.
O=C(Nc1cc(Sc2ccccn2)cc([N+](=O)[O-])c1)c1cccc(Cl)c1 was read as tim10-1 inh 42*, TIM10 inh 54*, tim23-1 inh 38, EBI2 block -2, SKKanGAS inh 14, PfHsp90 yeast 2 -12, tim10-1 conf 34* and tim10 confirm -1.
`O=C(Nc1cscc1S(=O)(=O)c1ccccc1)c1ccccc1Cl` gave tim10-1 inh 7, TIM10 inh 10, tim23-1 inh 24, EBI2 block 6, SKKanGAS inh 7 and PfHsp90 yeast 2 1.
`Cc1ccnn2cc3c(=O)n(C)c(=O)n(C)c3c12` gave tim10-1 inh 53*, TIM10 inh 72*, tim23-1 inh 41, SKKanGAS inh -4, tim10-1 conf 51* and tim10 confirm -9.
`C=C[C@]1(C)C[C@@H](OC(=O)CSCCN(CC)CC)[C@]2(C)C(C)CC[C@]3(CCC(=O)[C@H]32)[C@@H](C)[C@@H]1O` (some centres undefined) gave tim10-1 inh 46*, TIM10 inh 42*!, tim23-1 inh 34, EBI2 block 6, SKKanGAS inh 104*, PfHsp90 yeast 2 21, tim10-1 conf 40*! and tim10 confirm 38*.
`CC1(C)Cc2c(ccc3ccccc23)/C(=C/C(=O)N2CCCCC2)N1` gave tim10-1 inh 45*, TIM10 inh 30, tim23-1 inh 47, EBI2 block 24, SKKanGAS inh 4, PfHsp90 yeast 2 3 and tim10-1 conf 32*.
Screening COc1ccc(CCNC(=O)Nc2ccc3nc([C@@H]4O[C@H](CO)[C@@H](O)[C@H](O)[C@H]4O)[nH]c3c2)cc1Br returned EBI2 block -5.
`COc1ccccc1N1CCN(C(=O)c2cc(C)on2)CC1` gave tim10-1 inh 1, TIM10 inh -9, tim23-1 inh 2, EBI2 block -17, SKKanGAS inh 1 and PfHsp90 yeast 2 -8.
For Cc1cccc(NC(=O)CSCC(=O)Nc2ccccc2C(=O)NC2CC2)c1 the results were tim10-1 inh 12, TIM10 inh -8, tim23-1 inh -6, EBI2 block 6, SKKanGAS inh -7 and PfHsp90 yeast 2 -13.
